# Measurements: article PMC7862700, “An all-to-all approach to the identification of sequence-specific readers for epigenetic DNA modifications on cytosine”
# Legend:
# Test in all cases: DAPPL (digital affinity profiling via proximity ligation, sequencing); 10 mM Tris-HCl pH 7.5, 50 mM NaCl, 1 mM DTT, 4% glycerol, room temperature, 30 min; GST-TFs on glutathione beads, 16-mer random dsDNA library, 0.1% formaldehyde crosslink after washing; high values mean tight binding
# FEV = biological target: T1, FEV (Homo sapiens, UniProt Q99581 1-238); conditions: protein: recombinant; tags: N-terminal GST; dsDNA, one strand shown
# T1 sequence: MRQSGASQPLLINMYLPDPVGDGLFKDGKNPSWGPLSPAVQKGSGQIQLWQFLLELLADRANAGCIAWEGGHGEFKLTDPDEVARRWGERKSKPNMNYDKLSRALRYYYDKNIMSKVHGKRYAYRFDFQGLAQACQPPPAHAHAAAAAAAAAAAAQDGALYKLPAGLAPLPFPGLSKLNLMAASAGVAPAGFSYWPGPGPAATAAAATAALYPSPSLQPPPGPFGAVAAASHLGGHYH
# How it was run: (§1)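 Sequencing on an Illumina NextSeq500 followed washing, crosslinking with 0.1% formaldehyde, proximity ligation (BsaI/T4 ligase, 1 h, 37 °C) and PCR amplification of pools that had been incubated for 30 min at room temperature with 200 nmole of a random double-stranded 16-mer DNA library in Tris/NaCl/DTT/glycerol buffer. Each pool held DNA-barcoded human transcription factors, expressed in yeast as GST fusions and captured on glutathione beads, plus a tag-only sample. Binding signal is a hexamer's read frequency for a factor divided by its frequency in the tag-only sample.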
# ETV5 = ETV5 (Homo sapiens, UniProt P41161 1-510); conditions: protein: recombinant; tags: N-terminal GST; dsDNA, one strand shown
# How it was run: as §1
# HSF1 = HSF1 (Homo sapiens, UniProt Q00613 1-529); conditions: protein: recombinant; tags: N-terminal GST; chain copies: 3; dsDNA, one strand shown
# How it was run: as §1
# SPIC = biological target: T2, SPIC (Homo sapiens, UniProt Q8N5J4 1-248); conditions: protein: recombinant; tags: N-terminal GST; dsDNA, one strand shown
# T2 sequence: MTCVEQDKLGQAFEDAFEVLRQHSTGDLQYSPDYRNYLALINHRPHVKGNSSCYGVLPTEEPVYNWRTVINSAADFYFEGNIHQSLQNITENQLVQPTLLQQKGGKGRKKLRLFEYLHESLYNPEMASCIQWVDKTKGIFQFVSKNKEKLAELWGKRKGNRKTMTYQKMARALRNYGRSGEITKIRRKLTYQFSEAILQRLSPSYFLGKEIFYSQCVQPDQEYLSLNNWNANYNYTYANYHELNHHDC
# How it was run: as §1
# ELF4 = ELF4 (Homo sapiens, UniProt Q99607 1-663); conditions: protein: recombinant; tags: N-terminal GST; dsDNA, one strand shown
# How it was run: as §1
# ELK4 = biological target: T3, ELK4 (Homo sapiens, UniProt P28324-2 1-405); conditions: protein: recombinant; tags: N-terminal GST; dsDNA, one strand shown
# T3 sequence: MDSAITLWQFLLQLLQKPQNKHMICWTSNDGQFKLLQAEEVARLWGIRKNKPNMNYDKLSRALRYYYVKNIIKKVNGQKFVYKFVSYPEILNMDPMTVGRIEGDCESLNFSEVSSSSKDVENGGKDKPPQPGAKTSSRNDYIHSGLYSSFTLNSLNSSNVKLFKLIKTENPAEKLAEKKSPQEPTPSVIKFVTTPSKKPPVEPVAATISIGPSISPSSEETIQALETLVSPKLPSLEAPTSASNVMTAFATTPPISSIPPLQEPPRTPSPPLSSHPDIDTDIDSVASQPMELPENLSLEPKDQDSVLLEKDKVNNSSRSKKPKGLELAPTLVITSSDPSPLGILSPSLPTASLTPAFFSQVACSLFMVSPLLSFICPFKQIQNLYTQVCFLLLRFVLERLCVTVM
# How it was run: as §1
# ETV2 = biological target: T4, ETV2 (Homo sapiens, UniProt O00321 1-342); conditions: protein: recombinant; tags: N-terminal GST; dsDNA, one strand shown
# T4 sequence: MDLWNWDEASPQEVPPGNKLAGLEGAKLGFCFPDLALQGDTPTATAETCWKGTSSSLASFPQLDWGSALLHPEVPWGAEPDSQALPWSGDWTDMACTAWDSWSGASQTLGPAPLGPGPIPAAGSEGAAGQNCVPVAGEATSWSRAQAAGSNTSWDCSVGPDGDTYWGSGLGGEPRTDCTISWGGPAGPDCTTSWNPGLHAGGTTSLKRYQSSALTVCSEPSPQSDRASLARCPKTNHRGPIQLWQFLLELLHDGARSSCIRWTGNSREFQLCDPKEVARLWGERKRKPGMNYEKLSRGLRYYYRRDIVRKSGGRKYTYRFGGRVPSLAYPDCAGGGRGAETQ
# How it was run: as §1
# ELF3 = biological target: T5, ELF3 (Homo sapiens, UniProt P78545 1-371); conditions: protein: recombinant; tags: N-terminal GST; dsDNA, one strand shown
# T5 sequence: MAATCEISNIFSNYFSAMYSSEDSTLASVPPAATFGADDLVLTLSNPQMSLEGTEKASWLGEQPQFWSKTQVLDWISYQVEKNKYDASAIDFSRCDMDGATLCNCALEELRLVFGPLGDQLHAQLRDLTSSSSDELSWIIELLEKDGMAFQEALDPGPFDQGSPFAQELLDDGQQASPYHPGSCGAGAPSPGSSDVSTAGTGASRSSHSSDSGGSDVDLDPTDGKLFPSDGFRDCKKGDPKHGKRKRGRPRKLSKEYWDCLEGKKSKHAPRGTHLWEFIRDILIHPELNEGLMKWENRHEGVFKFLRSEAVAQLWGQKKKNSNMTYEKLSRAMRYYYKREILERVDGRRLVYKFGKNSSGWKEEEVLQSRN
# How it was run: as §1
# ETV1 = ETV1 (Homo sapiens, UniProt P50549 1-477); conditions: protein: recombinant; tags: N-terminal GST; dsDNA, one strand shown
# How it was run: as §1
# ERF = biological target: T6, ERF (Homo sapiens, UniProt P50548 1-548); conditions: protein: recombinant; tags: N-terminal GST; dsDNA, one strand shown
# T6 sequence: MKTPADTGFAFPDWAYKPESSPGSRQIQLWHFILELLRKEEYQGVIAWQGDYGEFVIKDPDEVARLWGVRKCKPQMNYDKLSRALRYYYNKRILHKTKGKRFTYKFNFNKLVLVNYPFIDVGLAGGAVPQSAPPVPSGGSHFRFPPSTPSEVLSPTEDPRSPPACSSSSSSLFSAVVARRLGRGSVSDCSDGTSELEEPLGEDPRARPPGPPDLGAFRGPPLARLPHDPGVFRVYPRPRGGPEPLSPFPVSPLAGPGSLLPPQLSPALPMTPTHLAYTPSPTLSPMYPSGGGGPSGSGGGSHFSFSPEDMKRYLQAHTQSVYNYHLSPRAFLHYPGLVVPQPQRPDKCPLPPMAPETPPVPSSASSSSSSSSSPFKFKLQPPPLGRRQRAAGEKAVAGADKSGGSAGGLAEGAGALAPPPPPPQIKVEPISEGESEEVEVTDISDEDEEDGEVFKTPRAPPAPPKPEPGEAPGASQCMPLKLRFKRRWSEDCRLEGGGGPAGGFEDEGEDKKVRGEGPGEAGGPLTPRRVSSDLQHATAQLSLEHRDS
# How it was run: as §1
# ETV3L = biological target: T7, ETV3L (Homo sapiens, UniProt Q6ZN32 1-361); conditions: protein: recombinant; tags: N-terminal GST; dsDNA, one strand shown
# T7 sequence: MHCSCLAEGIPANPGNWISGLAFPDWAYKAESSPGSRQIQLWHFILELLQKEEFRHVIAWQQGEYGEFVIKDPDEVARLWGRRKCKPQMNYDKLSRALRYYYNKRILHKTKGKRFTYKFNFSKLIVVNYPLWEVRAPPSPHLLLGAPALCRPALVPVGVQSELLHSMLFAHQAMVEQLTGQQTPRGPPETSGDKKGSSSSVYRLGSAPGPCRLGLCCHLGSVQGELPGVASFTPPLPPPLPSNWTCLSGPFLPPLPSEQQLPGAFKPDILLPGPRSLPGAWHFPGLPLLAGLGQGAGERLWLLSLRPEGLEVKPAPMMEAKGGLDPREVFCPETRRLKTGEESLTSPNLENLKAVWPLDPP
# How it was run: as §1
# ETS2 = biological target: T8, ETS2 (Homo sapiens, UniProt P15036 1-469); conditions: protein: recombinant; tags: N-terminal GST; dsDNA, one strand shown
# T8 sequence: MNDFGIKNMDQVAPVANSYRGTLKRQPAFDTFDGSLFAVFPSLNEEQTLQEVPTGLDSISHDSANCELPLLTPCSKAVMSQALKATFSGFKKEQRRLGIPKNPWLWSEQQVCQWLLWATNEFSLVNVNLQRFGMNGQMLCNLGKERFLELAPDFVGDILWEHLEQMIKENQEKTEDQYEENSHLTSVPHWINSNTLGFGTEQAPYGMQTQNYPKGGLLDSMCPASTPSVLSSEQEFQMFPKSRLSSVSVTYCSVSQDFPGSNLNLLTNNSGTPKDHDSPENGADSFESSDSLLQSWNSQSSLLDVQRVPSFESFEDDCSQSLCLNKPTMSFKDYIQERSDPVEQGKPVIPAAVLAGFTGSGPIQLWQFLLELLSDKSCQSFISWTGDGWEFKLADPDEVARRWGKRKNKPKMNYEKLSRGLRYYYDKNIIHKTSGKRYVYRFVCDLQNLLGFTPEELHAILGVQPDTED
# How it was run: as §1
# SPDEF = biological target: T9, SPDEF (Homo sapiens, UniProt O95238 1-335); conditions: protein: recombinant; tags: N-terminal GST; dsDNA, one strand shown
# T9 sequence: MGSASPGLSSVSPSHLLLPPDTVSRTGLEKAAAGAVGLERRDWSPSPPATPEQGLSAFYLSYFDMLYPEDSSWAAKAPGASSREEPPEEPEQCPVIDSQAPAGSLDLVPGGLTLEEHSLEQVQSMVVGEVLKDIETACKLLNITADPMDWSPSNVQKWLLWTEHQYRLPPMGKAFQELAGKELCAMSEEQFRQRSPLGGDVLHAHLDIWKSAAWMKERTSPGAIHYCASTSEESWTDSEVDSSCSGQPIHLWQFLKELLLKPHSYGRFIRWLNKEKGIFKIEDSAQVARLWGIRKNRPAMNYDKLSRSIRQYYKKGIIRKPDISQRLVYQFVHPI
# How it was run: as §1
# ETV7 = biological target: T10, ETV7 (Homo sapiens, UniProt Q9Y603 1-341); conditions: protein: recombinant; tags: N-terminal GST; dsDNA, one strand shown
# T10 sequence: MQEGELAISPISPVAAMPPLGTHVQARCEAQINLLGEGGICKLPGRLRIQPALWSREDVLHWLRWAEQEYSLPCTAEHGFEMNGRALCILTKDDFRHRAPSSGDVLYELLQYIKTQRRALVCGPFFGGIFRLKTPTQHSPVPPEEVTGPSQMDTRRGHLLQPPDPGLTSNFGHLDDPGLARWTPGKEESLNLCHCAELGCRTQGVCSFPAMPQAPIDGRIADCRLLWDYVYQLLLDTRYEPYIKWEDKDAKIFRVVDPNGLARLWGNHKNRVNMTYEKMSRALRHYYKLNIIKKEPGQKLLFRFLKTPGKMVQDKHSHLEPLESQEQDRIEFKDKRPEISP
# How it was run: as §1
# ELF5 = biological target: T11, ELF5 (Homo sapiens, UniProt Q9UKW6-2 1-255); conditions: protein: recombinant; tags: N-terminal GST; dsDNA, one strand shown
# T11 sequence: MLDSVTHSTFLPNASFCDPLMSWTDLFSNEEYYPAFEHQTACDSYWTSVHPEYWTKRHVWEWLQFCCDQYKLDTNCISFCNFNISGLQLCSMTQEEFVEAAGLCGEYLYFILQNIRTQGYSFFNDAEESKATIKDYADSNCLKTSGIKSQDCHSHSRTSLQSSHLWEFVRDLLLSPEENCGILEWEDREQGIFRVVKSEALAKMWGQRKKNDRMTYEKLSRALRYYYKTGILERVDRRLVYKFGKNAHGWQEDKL
# How it was run: as §1
# ETV3 = biological target: T12, ETV3 (Homo sapiens, UniProt P41162-2 1-143); conditions: protein: recombinant; tags: N-terminal GST; dsDNA, one strand shown
# T12 sequence: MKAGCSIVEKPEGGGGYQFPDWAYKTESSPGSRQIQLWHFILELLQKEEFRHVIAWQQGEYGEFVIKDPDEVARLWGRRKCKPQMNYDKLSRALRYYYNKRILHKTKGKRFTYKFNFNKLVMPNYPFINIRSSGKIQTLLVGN
# How it was run: as §1
# ETV6 = ETV6 (Homo sapiens, UniProt P41212 1-452); conditions: protein: recombinant; tags: N-terminal GST; dsDNA, one strand shown
# How it was run: as §1
# ETV5, sequence (P41161 whole entry): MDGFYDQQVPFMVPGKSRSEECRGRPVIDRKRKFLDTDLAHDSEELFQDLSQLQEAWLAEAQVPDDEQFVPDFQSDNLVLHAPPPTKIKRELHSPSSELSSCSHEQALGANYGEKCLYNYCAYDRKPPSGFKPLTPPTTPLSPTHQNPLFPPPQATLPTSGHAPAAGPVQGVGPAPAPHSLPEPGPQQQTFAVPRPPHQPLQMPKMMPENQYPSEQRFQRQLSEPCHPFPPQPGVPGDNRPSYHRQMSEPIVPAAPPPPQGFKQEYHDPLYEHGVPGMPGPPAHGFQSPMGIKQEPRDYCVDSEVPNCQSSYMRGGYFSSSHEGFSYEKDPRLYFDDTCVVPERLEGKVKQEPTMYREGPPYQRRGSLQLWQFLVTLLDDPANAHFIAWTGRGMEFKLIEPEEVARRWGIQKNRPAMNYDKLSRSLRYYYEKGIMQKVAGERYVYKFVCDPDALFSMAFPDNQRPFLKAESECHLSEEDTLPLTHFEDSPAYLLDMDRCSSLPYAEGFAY
# HSF1, sequence (Q00613 whole entry): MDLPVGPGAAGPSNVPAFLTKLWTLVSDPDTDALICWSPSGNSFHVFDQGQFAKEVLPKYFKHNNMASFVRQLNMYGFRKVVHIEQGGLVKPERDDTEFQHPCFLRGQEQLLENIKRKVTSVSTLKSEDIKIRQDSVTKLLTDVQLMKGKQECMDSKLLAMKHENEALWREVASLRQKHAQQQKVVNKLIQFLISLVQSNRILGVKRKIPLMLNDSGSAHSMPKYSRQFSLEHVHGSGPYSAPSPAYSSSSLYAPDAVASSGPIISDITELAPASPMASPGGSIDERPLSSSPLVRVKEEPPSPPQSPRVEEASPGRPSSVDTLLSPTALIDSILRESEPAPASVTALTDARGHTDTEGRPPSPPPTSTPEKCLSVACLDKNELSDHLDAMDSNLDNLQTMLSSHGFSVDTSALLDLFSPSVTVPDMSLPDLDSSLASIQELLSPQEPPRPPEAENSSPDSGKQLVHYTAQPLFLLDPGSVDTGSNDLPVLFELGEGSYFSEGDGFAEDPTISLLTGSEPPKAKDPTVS
# ELF4, sequence (Q99607 whole entry): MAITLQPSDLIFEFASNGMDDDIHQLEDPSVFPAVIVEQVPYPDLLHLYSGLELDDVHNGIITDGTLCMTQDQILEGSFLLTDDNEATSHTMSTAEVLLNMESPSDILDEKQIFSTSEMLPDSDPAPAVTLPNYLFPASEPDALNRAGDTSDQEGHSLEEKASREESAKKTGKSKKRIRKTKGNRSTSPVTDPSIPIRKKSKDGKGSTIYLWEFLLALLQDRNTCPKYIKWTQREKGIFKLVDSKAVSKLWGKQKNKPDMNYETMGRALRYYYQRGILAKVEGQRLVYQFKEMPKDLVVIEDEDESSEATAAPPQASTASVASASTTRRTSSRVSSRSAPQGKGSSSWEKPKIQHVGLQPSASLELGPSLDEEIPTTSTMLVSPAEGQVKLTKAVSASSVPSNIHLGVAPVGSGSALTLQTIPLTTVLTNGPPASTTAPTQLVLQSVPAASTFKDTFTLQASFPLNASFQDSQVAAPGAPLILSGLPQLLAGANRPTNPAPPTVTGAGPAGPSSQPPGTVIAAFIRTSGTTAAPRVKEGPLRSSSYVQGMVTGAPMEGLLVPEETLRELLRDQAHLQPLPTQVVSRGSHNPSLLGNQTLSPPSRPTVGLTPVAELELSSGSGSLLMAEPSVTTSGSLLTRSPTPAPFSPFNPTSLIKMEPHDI
# ETV6, sequence (P41212 whole entry): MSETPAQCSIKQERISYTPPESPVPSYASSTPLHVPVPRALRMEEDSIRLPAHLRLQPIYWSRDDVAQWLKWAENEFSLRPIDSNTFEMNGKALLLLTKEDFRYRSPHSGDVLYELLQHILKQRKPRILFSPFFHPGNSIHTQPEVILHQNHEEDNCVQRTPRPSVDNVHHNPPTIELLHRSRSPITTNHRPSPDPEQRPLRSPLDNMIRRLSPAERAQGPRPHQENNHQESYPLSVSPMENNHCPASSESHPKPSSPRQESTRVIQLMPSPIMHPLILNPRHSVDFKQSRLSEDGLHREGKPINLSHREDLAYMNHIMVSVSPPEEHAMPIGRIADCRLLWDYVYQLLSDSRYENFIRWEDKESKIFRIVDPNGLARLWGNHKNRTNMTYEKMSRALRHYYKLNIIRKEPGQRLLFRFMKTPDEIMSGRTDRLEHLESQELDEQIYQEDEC
# ETV1, sequence (P50549 whole entry): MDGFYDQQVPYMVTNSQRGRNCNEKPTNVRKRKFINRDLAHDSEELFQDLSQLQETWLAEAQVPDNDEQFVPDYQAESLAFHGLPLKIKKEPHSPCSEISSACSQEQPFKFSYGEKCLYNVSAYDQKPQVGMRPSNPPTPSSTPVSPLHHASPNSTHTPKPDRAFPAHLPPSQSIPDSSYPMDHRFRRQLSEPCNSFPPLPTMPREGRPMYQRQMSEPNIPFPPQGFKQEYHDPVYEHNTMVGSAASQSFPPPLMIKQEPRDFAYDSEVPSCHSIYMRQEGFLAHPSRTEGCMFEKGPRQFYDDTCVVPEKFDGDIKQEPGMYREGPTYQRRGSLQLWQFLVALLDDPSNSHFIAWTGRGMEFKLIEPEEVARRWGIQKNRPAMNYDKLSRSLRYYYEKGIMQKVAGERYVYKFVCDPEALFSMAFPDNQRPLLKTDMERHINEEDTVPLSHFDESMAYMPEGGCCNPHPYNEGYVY
sequence,measurement,setting,value
ACTCAC,binding signal,FEV,"1.24 fold enrichment (6-mer frequency, TF over GST control)"
same,binding signal,ETV5,"1.18 fold enrichment (6-mer frequency, TF over GST control)"
same,binding signal,HSF1,"1.07 fold enrichment (6-mer frequency, TF over GST control)"
same,binding signal,SPIC,"1.25 fold enrichment (6-mer frequency, TF over GST control)"
same,binding signal,ELF4,"1.24 fold enrichment (6-mer frequency, TF over GST control)"
same,binding signal,ELK4,"1.18 fold enrichment (6-mer frequency, TF over GST control)"
same,binding signal,ETV2,"1.24 fold enrichment (6-mer frequency, TF over GST control)"
same,binding signal,ELF3,"1.31 fold enrichment (6-mer frequency, TF over GST control)"
same,binding signal,ETV1,"1.15 fold enrichment (6-mer frequency, TF over GST control)"
same,binding signal,ERF,"1.25 fold enrichment (6-mer frequency, TF over GST control)"
same,binding signal,ETV3L,"1.16 fold enrichment (6-mer frequency, TF over GST control)"
same,binding signal,ETS2,"1.28 fold enrichment (6-mer frequency, TF over GST control)"
same,binding signal,SPDEF,"1.22 fold enrichment (6-mer frequency, TF over GST control)"
same,binding signal,ETV7,"1.2 fold enrichment (6-mer frequency, TF over GST control)"
same,binding signal,ELF5,"1.21 fold enrichment (6-mer frequency, TF over GST control)"
same,binding signal,ETV3,"1.15 fold enrichment (6-mer frequency, TF over GST control)"
same,binding signal,ETV6,"1.22 fold enrichment (6-mer frequency, TF over GST control)"
